The values below come from the supplement of paper PMC6135742.

Structures can show the parent of a compound that is named as a salt. ± gives the standard deviation of the averaged measurements. In all, about 2,600 compounds were measured (“MBP+ mature oligodendrocyte number relative to DMSO vehicle control”: median about -0.34, highest 2% from about 13 on). Shown is part of a subset that was picked to be rich in the highest values.

This experiment concerns jimpy (Plp1 jimpy) mouse iPSC-derived oligodendrocyte progenitor cells. Put plainly: MBP+ mature oligodendrocyte number relative to DMSO vehicle control (SDs above negative control mean); higher = more surviving jimpy oligodendrocytes (rescue). Conditions: 10 µM; 3 days. How it is done:
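Primary phenotypic screen of >3,000 bioactive compounds (Selleck L1700 and Sigma LO1280 libraries) at a single dose of 10 µM. Compounds were added to jimpy (Plp1 mutant) mouse iPSC-derived OPCs at the start of thyroid hormone-induced oligodendrocyte differentiation, one well per compound in 384-well plates. After 3 days cells were stained for MBP, Sox10 and DAPI and imaged with an Operetta system. MBP+ oligodendrocyte number and total cell number were expressed as the number of SDs above the mean of the DMSO negative control on the same plate (n=16 control wells per plate). Hits were defined as >=4 SD for oligodendrocytes and >=2 SD for total cells.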
Take `CN(N=O)C(=O)NC1C(O)OC(CO)C(O)C1O` (centres undefined) [Streptozotocin (STZ)]: the “MBP+ mature oligodendrocyte number” value was 0.109.

On to `CN(C)C1CCN(C(=O)c2ccc(NC(=O)Nc3ccc(-c4nc(N5CCOCC5)nc(N5CCOCC5)n4)cc3)cc2)CC1`, for which the “MBP+ mature oligodendrocyte number” value is under -6.01.

Consider `CC(C)(N)c1ncc(-c2ccc(OC(F)(F)F)cc2)[nH]1`, for which the “MBP+ mature oligodendrocyte number” value was -1.43.

As for `O=C(NC(NC(=S)Nc1ccc(F)c([N+](=O)[O-])c1)C(Cl)(Cl)Cl)C(c1ccccc1)c1ccccc1` (centres undefined), the “MBP+ mature oligodendrocyte number” value was -5.76.

Regarding `CCN(CC)Cc1ccc(C(=O)N(CCc2ccccc2OC)[C@@H]2CCNC2)cc1`, the “MBP+ mature oligodendrocyte number” value is -3.89.

As to `CCCC(CCC)C(=O)O` [Valproic acid sodium salt (Sodium valproate)], the “MBP+ mature oligodendrocyte number” value was found to be 0.72.

As for `CCCC(CCC)C(=O)O[C@H]1C[C@H]2CC[C@@H](C1)[N+]2(C)C` [Anisotropine methyl bromide], the “MBP+ mature oligodendrocyte number” value came out at 32.5.

Regarding `CC(C)[N+]1(C)[C@@H]2CC[C@H]1C[C@@H](OC(=O)C(CO)c1ccccc1)C2` (some centres undefined) [Ipratropium bromide], the “MBP+ mature oligodendrocyte number” value was -0.439.

Turning to `CCCC(CCC)C(=O)O` [Divalproex Sodium], the “MBP+ mature oligodendrocyte number” value came out at 2.05.

Consider `CCCC(CCC)C(=O)O` [Valproic acid sodium], for which the “MBP+ mature oligodendrocyte number” value came to 0.147.

With `CC(C)[N+]1(C)[C@@H]2CC[C@H]1C[C@@H](OC(=O)C(CO)c1ccccc1)C2` (some centres undefined) [Ipratropium Bromide], the “MBP+ mature oligodendrocyte number” value came to 0.883.

Take `Nc1cc(C(F)(F)F)c(-c2cc(N3CCOCC3)nc(N3CCOCC3)n2)cn1` [BKM120 (NVP-BKM120, Buparlisib)]: the “MBP+ mature oligodendrocyte number” value was -4.7.

For `Clc1ccc(N2CCN(Cc3cc4ccccn4n3)CC2)cc1`, the “MBP+ mature oligodendrocyte number” value worked out at 0.61.

As for `CCCCS(=N)(=O)CCC(N)C(=O)O` (racemic) [DL-Buthionine-[S,R]-sulfoximine], the “MBP+ mature oligodendrocyte number” value was -0.472.

With `COc1ccc(CCN(C)CCCC(C#N)(c2ccc(OC)c(OC)c2)C(C)C)cc1OC` (racemic) [(±)-Verapamil hydrochloride], the “MBP+ mature oligodendrocyte number” value was -2.6.

On to `C/C(O)=C(\C#N)C(=O)Nc1ccc(C(F)(F)F)cc1` [Teriflunomide], for which the “MBP+ mature oligodendrocyte number” value was 0.913.

`CC(C)C[C@H](C(=O)O)c1cc(-c2ccc(C(F)(F)F)cc2)cc(-c2ccc(C(F)(F)F)cc2)c1`: the “MBP+ mature oligodendrocyte number” value stood at 25.5.

On to `CC(C(=O)O)c1ccc(-c2ccccc2)c(F)c1` (centres undefined) [Flurbiprofen], for which the “MBP+ mature oligodendrocyte number” value is -0.0169.

As for `C=CC(=O)N1CCC[C@@H](n2nc(-c3ccc(Oc4ccccc4)cc3)c3c(N)ncnc32)C1`, the “MBP+ mature oligodendrocyte number” value was 0.104.

Consider `Cc1ccc(C(=O)N(CCCN)[C@@H](c2oc3cc(Cl)ccc3c(=O)c2Cc2ccccc2)C(C)C)cc1`, for which the “MBP+ mature oligodendrocyte number” value was under -4.81.

Turning to `Cc1nn(-c2ccccc2)c(C)c1C=NN1CCN(Cc2ccccc2)CC1`, the “MBP+ mature oligodendrocyte number” value is 14.2 ± 1.6.

With `Cc1cccc(CN2CCN(C(c3ccccc3)c3ccc(Cl)cc3)CC2)c1` (centres undefined) [Meclizine 2HCl], the “MBP+ mature oligodendrocyte number” value is -4.88.

As for `c1ccc(CN2CCC3(CCCc4ccccc43)CC2)cc1` [L-687,384 hydrochloride], the “MBP+ mature oligodendrocyte number” value turned out to be 0.735.

Take `Nc1n[n+]([O-])c2ccccc2[n+]1[O-]` [Tirapazamine]: the “MBP+ mature oligodendrocyte number” value is -2.44.

With `O=c1sn(-c2cccc3ccccc23)c(=O)n1Cc1ccccc1` [Tideglusib], the “MBP+ mature oligodendrocyte number” value is -0.769.

Consider `NNC(=O)CSc1nc2scc(-c3ccccc3)c2c(=O)n1-c1ccccc1`, for which the “MBP+ mature oligodendrocyte number” value is -0.637.

`OC(CCN1CCCCC1)(c1ccccc1)C1CC2C=CC1C2` (centres undefined) [Biperiden HCl]: the “MBP+ mature oligodendrocyte number” value stood at 13.7.

Turning to `OC(CCN1CCCCC1)(c1ccccc1)C1CC2C=CC1C2` (centres undefined) [Biperiden hydrochloride], the “MBP+ mature oligodendrocyte number” value came out at 2.59.

As for `OC(CCN1CCCCC1)(c1ccccc1)C1CCCCC1` (centres undefined) [Trihexyphenidyl hydrochloride], the “MBP+ mature oligodendrocyte number” value was -0.104.

With `O=c1cc(-c2cccc3c2Sc2ccccc2S3)oc(N2CCOCC2)c1`, the “MBP+ mature oligodendrocyte number” value is -3.99.

`C[N+]1(C)CCC(=C(c2ccccc2)c2ccccc2)CC1` [Diphemanil Methylsulfate]: the “MBP+ mature oligodendrocyte number” value turned out to be 19.2.

For the compound `O=C(O)c1ccccc1` [Benzoic Acid], the “MBP+ mature oligodendrocyte number” value was found to be 0.66.

For the compound `C[N+]1(C)CCC(OC(=O)C(c2ccccc2)c2ccccc2)CC1`, the “MBP+ mature oligodendrocyte number” value came to 0.467.

`C[N+]1(C)CCC(OC(=O)C(c2ccccc2)c2ccccc2)CC1` [4-DAMP methiodide]: the “MBP+ mature oligodendrocyte number” value stood at 2.86.

Consider `C=C1CC[C@H](O)C/C1=C/C=C1\CCC[C@]2(C)[C@@H]([C@H](C)CCCC(C)C)CC[C@@H]12` [Vitamin D3], for which the “MBP+ mature oligodendrocyte number” value came out at 5.56.

For the compound `C=C1CC[C@H](O)C/C1=C/C=C1\CCC[C@]2(C)[C@@H]([C@H](C)/C=C/[C@H](C)C(C)C)CC[C@@H]12` [Vitamin D2], the “MBP+ mature oligodendrocyte number” value is 21.5.

For the compound `C=C1/C(=C\C=C2/CCC[C@]3(C)[C@@H]([C@H](C)/C=C/[C@H](C)C(C)C)CC[C@@H]23)C[C@@H](O)C[C@@H]1O` [Doxercalciferol], the “MBP+ mature oligodendrocyte number” value stood at 8.14.

For the compound `CCCCCCCCCCCCCCSCC(=O)O` [Tetradecylthioacetic acid], the “MBP+ mature oligodendrocyte number” value came out at 0.00298.

Consider `CCCCC(F)(F)[C@@]1(O)CC[C@H]2[C@@H](CC(=O)[C@@H]2CCCCCCC(=O)O)O1` [Lubiprostone], for which the “MBP+ mature oligodendrocyte number” value amounted to 25.2.

In the case of `CCCCC[C@H](O)/C=C/[C@H]1[C@H](O)CC(=O)[C@@H]1CCCCCCC(=O)O` [Alprostadil], the “MBP+ mature oligodendrocyte number” value was 0.793.

As for `Cc1cnc(-c2cc(N3CCN(C(=O)CCS(C)(=O)=O)CC3)ncc2Cl)c(C)c1`, the “MBP+ mature oligodendrocyte number” value was found to be 0.184.

Regarding `CC(NCCc1ccc(O)cc1)C(O)c1ccc(O)cc1` (centres undefined) [Ritodrine hydrochloride], the “MBP+ mature oligodendrocyte number” value is 1.15.

On to `CC(C)(C(=O)O)c1ccc(C(O)CCCN2CCC(C(O)(c3ccccc3)c3ccccc3)CC2)cc1` (centres undefined) [Fexofenadine HCl], for which the “MBP+ mature oligodendrocyte number” value was 1.53.

Regarding `CC(C(O)c1ccc(O)cc1)N1CCC(Cc2ccccc2)CC1` (centres undefined) [Ifenprodil tartrate], the “MBP+ mature oligodendrocyte number” value worked out at 8.03.

Turning to `CC(NCCc1ccc(O)cc1)C(O)c1ccc(O)cc1` (centres undefined) [Ritodrine HCl], the “MBP+ mature oligodendrocyte number” value is -0.164.

As for `C[C@H](N[C@@H](CCc1ccccc1)C(=O)O)C(=O)N1CCC[C@H]1C(=O)O` [Enalaprilat Dihydrate], the “MBP+ mature oligodendrocyte number” value is -0.467.

On to `CC(C)(C(=O)O)c1ccc(C(O)CCCN2CCC(C(O)(c3ccccc3)c3ccccc3)CC2)cc1` (centres undefined) [Fexofenadine hydrochloride], for which the “MBP+ mature oligodendrocyte number” value turned out to be 0.659.

As for `CC(C(O)c1ccc(O)cc1)N1CCC(Cc2ccccc2)CC1` (centres undefined) [Ifenprodil Tartrate], the “MBP+ mature oligodendrocyte number” value was 20.3.

Turning to `C[C@@H](CN1CCC(Cc2ccccc2)CC1)[C@@H](O)c1ccc(O)cc1` [Ro 25-6981 hydrochloride], the “MBP+ mature oligodendrocyte number” value came out at 14.6.

`C[C@H](N[C@@H](CCc1ccccc1)C(=O)O)C(=O)N1CCC[C@H]1C(=O)O` [Enalaprilat dihydrate]: the “MBP+ mature oligodendrocyte number” value stood at 0.574.

As for `CC(C)(C)c1ccc(C(O)CCCN2CCC(C(O)(c3ccccc3)c3ccccc3)CC2)cc1` (centres undefined) [Terfenadine], the “MBP+ mature oligodendrocyte number” value was under -3.85.

Take `CC(=Cc1ccc(C(=O)O)cc1)c1ccc2c(c1)C(C)(C)CCC2(C)C`: the “MBP+ mature oligodendrocyte number” value was found to be 0.539.

Consider `O=C(/C=C/c1ccc(CN(CCO)CCc2c[nH]c3ccccc23)cc1)NO` [LAQ824 (Dacinostat)], for which the “MBP+ mature oligodendrocyte number” value was under -6.7.

Consider `CC(C)(C)[N+]([O-])=Cc1ccc(S(=O)(=O)O)cc1S(=O)(=O)O`, for which the “MBP+ mature oligodendrocyte number” value was found to be 2.35.

As to `CC(C)c1cc(-c2ccc(F)c3ccccc23)nc(N)n1`, the “MBP+ mature oligodendrocyte number” value came to 6.85.

For `Nc1ccc2ncnc(NCCc3ccc(Oc4ccccc4)cc3)c2c1`, the “MBP+ mature oligodendrocyte number” value was under -6.35.

For `N#C/C(=C1/SC[C@@H](c2ccc(Cl)cc2Cl)S1)n1ccnc1` [Luliconazole], the “MBP+ mature oligodendrocyte number” value was determined as 19.8.

As to `CC(=O)O[C@]1(C(C)=O)CC[C@H]2[C@@H]3C[C@H](C)C4=CC(=O)CC[C@]4(C)[C@H]3CC[C@@]21C` [Medroxyprogesterone acetate], the “MBP+ mature oligodendrocyte number” value is 16.5.

Turning to `C[C@]12CCC(=O)C=C1CC[C@@H]1[C@@H]2CC[C@@]2(C)[C@H]1CC[C@]2(O)C(=O)CO` [Cortexolone], the “MBP+ mature oligodendrocyte number” value was found to be 0.431.

Take `CC(=O)O[C@]1(C(C)=O)CC[C@H]2[C@@H]3C=C(Cl)C4=CC(=O)[C@@H]5C[C@@H]5[C@]4(C)[C@H]3CC[C@@]21C` [Cyproterone Acetate]: the “MBP+ mature oligodendrocyte number” value stood at 21.5.

For `CC(=O)OCC(=O)[C@@]1(O)CC[C@H]2[C@@H]3CCC4=CC(=O)CC[C@]4(C)[C@H]3C(=O)C[C@@]21C` [Cortisone acetate], the “MBP+ mature oligodendrocyte number” value was -0.164.

Consider `CC(=O)O[C@]1(C(C)=O)CC[C@H]2[C@@H]3C=C(C)C4=CC(=O)CC[C@]4(C)[C@H]3CC[C@@]21C` [Megestrol Acetate], for which the “MBP+ mature oligodendrocyte number” value amounted to 15.4.

Consider `CC(=O)OCC(=O)[C@@]1(O)CC[C@H]2[C@@H]3CCC4=CC(=O)CC[C@]4(C)[C@H]3C(=O)C[C@@]21C` [Cortisone 21-acetate], for which the “MBP+ mature oligodendrocyte number” value was -0.825.

With `CC(=O)S[C@@H]1CC2=CC(=O)CC[C@]2(C)[C@H]2CC[C@@]3(C)[C@@H](CC[C@@]34CCC(=O)O4)[C@H]12` [Spironolactone], the “MBP+ mature oligodendrocyte number” value amounted to 1.84 ± 1.7.

As to `CC(=O)O[C@]1(C(C)=O)CC[C@H]2[C@@H]3C[C@H](C)C4=CC(=O)C=C[C@]4(C)[C@@]3(F)[C@@H](O)C[C@@]21C` [Fluorometholone Acetate], the “MBP+ mature oligodendrocyte number” value was 10.3.

For `CC(=O)O[C@]1(C(C)=O)CC[C@H]2[C@@H]3C=C(Cl)C4=CC(=O)[C@@H]5C[C@@H]5[C@]4(C)[C@H]3CC[C@@]21C` [Cyproterone acetate], the “MBP+ mature oligodendrocyte number” value was 3.38.

Take `CC(C)CCN1c2nc(Nc3cc(F)c(O)c(F)c3)ncc2N(C)C(=O)C1C` (centres undefined): the “MBP+ mature oligodendrocyte number” value was under -6.01.

For the compound `O=C(O)CP(=O)(O)O` [Phosphonoacetic acid], the “MBP+ mature oligodendrocyte number” value is -0.64.

In the case of `O=C(O)c1cc(=O)c2c(Cl)cc(Cl)cc2[nH]1` [5,7-Dichlorokynurenic acid], the “MBP+ mature oligodendrocyte number” value was -0.544.

Take `COC(=O)C1=CO[C@@H](O)[C@@H]2C(CO)=CC[C@H]12` [Genipin]: the “MBP+ mature oligodendrocyte number” value was found to be 3.27 ± 0.9.

In the case of `C=CC(=O)Nc1cccc(Nc2nc(Nc3ccc(Oc4ccnc(C(=O)NC)c4)cc3)ncc2F)c1`, the “MBP+ mature oligodendrocyte number” value was -6.27.

For the compound `CN1CCN(C(=O)c2cc3cc(Cl)ccc3[nH]2)CC1`, the “MBP+ mature oligodendrocyte number” value stood at 1.14.

On to `N[C@@H](CC(=O)N1CCn2c(nnc2C(F)(F)F)C1)Cc1cc(F)c(F)cc1F` [Sitagliptin phosphate monohydrate], for which the “MBP+ mature oligodendrocyte number” value is 0.184.

As for `NCCOc1cc(C(=O)Nc2cc(OCCN)c3ccccc3n2)nc(C(=O)Nc2cc(OCCN)c3ccccc3n2)c1` [Pyridostatin trifluoroacetate salt], the “MBP+ mature oligodendrocyte number” value was -3.78.
